The results in this text go back to PubChem BioAssay AID1347426 (Functional Genomics Laboratory (NCATS/FGL), 2020).

Out of some 31,000 sequences screened, about 1,400 (4.5%) were called active. Only a selection was taken, and actives are over-represented in it overall. A number with no mark means an inactive call.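 How the source made its calls: active means median seed-adjusted z-score above 1 or below -1; inactive means the rest.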

This assay can be described thus: Novel Modifiers of Survival Motor Neuron (SMN) Protein: Gene Identification via Genome-wide siRNA Screen.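 Further: luminescence tracks full-length SMN protein made from the SMN2 reporter.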 The settings on record: HEK293T SMN2-luciferase reporter, siRNA knockdown, 72 h; actives lie on both sides. A digest of the protocol:
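siRNA screen, 10418 genes ×3 siRNAs; 1 pmol/well, lipid reverse transfection into HEK293T SMN2-luc reporter line. 72 h, 37 °C, 5% CO2; ONE-Glo readout. Data: neg-ctrl normalized, log10, MAD; hit = MAD >1.0 or < -1.0.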
Background: In a reporter assay the amount or activity of a reporter protein is the signal.
With GGAGACCAACUGCAACUUUTT against ZACN, the median seed-adjusted z-score was 0.065.
Next, GGGAUGUUCUUAGAAGUUUTT against BIK: 0.0492.
Take GAUGGGUAAAUGUACAUAUTT against KCNIP4: the median seed-adjusted z-score is -0.401.
The same measure for CGAUCGAGUGGAUGAAGAATT against MMP24: -1.28 (active); for CAACCAGAAUUACUGCUAUTT against PCDH10: -0.488; for CGGACGAAGAGAUUGGGAATT against DRAP1: 1.08 (active).
For CAAGAUCUCAAGAAAUUCATT against CDK2, the median seed-adjusted z-score was -0.347.
Take GCAUUGUGAUCGAGGACAATT against HCN2: the median seed-adjusted z-score is 0.
Next, AGCUGGUUCACGACAUGAATT against TRIP6: 1.03 (active).
On to CCAGAUGGAUGUACACUGUTT against PDE6C, for which the median seed-adjusted z-score is 0.205.
Next, GACCAGAUAUUUGCCUAUUTT against CYFIP1: -0.377; GAAUGUUAGUAGACGGGUUTT against IKZF5: 0.399.
For the sequence CCAUUUGAGGUGAACCGUATT against RFWD3, the median seed-adjusted z-score was 0.554.
Turning to CUAGAUAUCGUGGACCUCATT against PYDC1, the median seed-adjusted z-score is -1.44 (active).
In the case of GGACCAACCCAGAAUCGUATT against MAOB, the median seed-adjusted z-score was 0.
In the case of GUGUGGACUUGGAACAAUATT against THUMPD2, the median seed-adjusted z-score is -0.129.
Next, CAAUUCUUGUCAUUUGAAATT against SLC25A19: -0.104; CCUCAGAGCUCAAUCAUCUTT against CD5: 0.0416; GAGAGGUACCAGACCAUGATT against POLM: -1.55 (active).
For GAAUUUGUUCAUUAUCGUATT against UBE3A, the median seed-adjusted z-score was 0.0949.
Next, GGAAAGUUCUUUAGACUUATT against ZNF529: -0.243; GGCCUUCGUGUACAUCAAUTT against SUV39H1: -0.0775; CGUUAUCUUCAUCACCUAUTT against ABCC10: -1.56 (active).
Regarding GACUCGUGGUUUGAAGUGATT against ZNRF1, the median seed-adjusted z-score was -0.808.
In the case of GUACCAAUACUGAUAAGAATT against SLC9A11, the median seed-adjusted z-score is -0.12.
Next, GGAUGAUAUCAACUGCUAUTT against ACVR2A: -0.22; GAUUACAACCUGUAUCGAATT against THOC1: -3.04 (active); GCCCUGACAUUUCCCGAAATT against FOXJ2: -0.627.
GUAAGCAUUUUAAUUCCAATT against CLCA3: the median seed-adjusted z-score was 0.424.
Regarding GCAUCUGAAGACUCAGGCATT against TAZ, the median seed-adjusted z-score is 0.0549.
Next, GGCGAGAUCUUUAUACGCATT against ZNF224: 0.0073.
Consider GAACUGCACGUGUACAACATT against HCFC1, for which the median seed-adjusted z-score is 1.47 (active).
For the sequence CAGACGUGAUGACAAGAUUTT against S100A7, the median seed-adjusted z-score is -0.253.
Take GCUUUACCACCGUACGAAATT against MST4: the median seed-adjusted z-score was 0.343.
The same measure for CCGCGAAUCCAUGACAAUATT against UGCG: 0.492; for CACCAGGACCAGUUAAAAATT against MVD: -0.561; for CCACUGAAUAUGUGCAGAATT against FBP2: 0.
The same measure for CUGUUAUUCUUCAUACCUATT against TAAR8: 0.0792; for GAAUUCGCUUCAUCCAUUUTT against POMT2: -0.614; for CCUAUGGACUGAACAGGGATT against ZDHHC3: 0.229.
On to CGAAGACUGUCUGAGACAATT against GPR52, for which the median seed-adjusted z-score is -1.17 (active).
Turning to GCACGGAAUUUGAACAGUATT against SOX17, the median seed-adjusted z-score was -0.46.
For the sequence GGAGACUAGUGGUGGGAUATT against CCL16, the median seed-adjusted z-score was -0.308.
In the case of CCUCGUUUGACAUCCACUATT against CTSD, the median seed-adjusted z-score was -0.282.
With CGAAUAUGAUGAAGAUGUUTT against PHF17, the median seed-adjusted z-score is 1.01 (active).
Turning to GAACAUCGUUAUAAGUUGATT against CNTN3, the median seed-adjusted z-score was 0.732.
On to AGAAGAUCCGAAAGAAAUATT against GABARAP, for which the median seed-adjusted z-score was 0.418.
GGAGGCAUUUGAAGUUCCATT against FARP1: the median seed-adjusted z-score is -0.487.
For GCACCUAUAUUUACUACUUTT against TTC3, the median seed-adjusted z-score was -1.17 (active).
Take ACAGGAUUCCAGAAAUGGATT against REG1A: the median seed-adjusted z-score is 0.596.
The same measure for CAUCCCAGAUCAAACUGUATT against TFAP2A: -0.384.
On to GACCGUUUAAUGAAGCUUUTT against SPTLC2, for which the median seed-adjusted z-score is 0.
With AAUUUUCCUGUGAUAGAAATT against PATE1, the median seed-adjusted z-score is 1.21 (active).
As for GCCGGAAACAAAUACGUGATT against ZNF677, the median seed-adjusted z-score is -0.441.
For GAGUCUAUCUUGAUAAUCUTT against PPWD1, the median seed-adjusted z-score was -0.341.
Next, CAACUGUUAUCAGAACGAUTT against ARFIP2: 0.748; CGAGGUGACUGGUACAAGATT against NDUFV1: -0.653; CAUUCAAAUUUACCCUGUATT against POLR2H: -2.74 (active).
Take GCAUUGUCGUUGCAAUCGATT against CLCA1: the median seed-adjusted z-score is 0.015.
Take CAACUUGCCUUGUUAACCATT against ZDHHC2: the median seed-adjusted z-score is 0.133.
With CCAGUACACUUUUGUCUGATT against CDC5L, the median seed-adjusted z-score was -0.628.
For GCUCUACGCAAGGAGAUCATT against BATF, the median seed-adjusted z-score is -0.0501.
Regarding GGUCCCUGUUGAGAAACGATT against TOP1, the median seed-adjusted z-score is 0.0303.
Regarding CCAUGGCAGUACCAACUAGTT against CREM, the median seed-adjusted z-score is -2.37 (active).
The same measure for GGAACUGCUGCAUUAGAUATT against ITCH: 0.199; for GCACUCGAGUAAUUAGCAATT against DOCK10: -0.201; for GCACAGGCAUCAUCGGGAATT against SGSH: 0.383.
Consider GCCUAUGACCUUCUACUUUTT against SLC31A1, for which the median seed-adjusted z-score was 0.
Regarding GCUUCCAACUGCUUAUAUATT against TP53RK, the median seed-adjusted z-score was 0.
In the case of CCUGUGGUUUGCUAUCUAATT against SLC24A5, the median seed-adjusted z-score was -0.166.
Next, UUGUGGAUGUUGAACCUAATT against SNRPD1: -2.97 (active); AGAUUUAUCUUGAAGCUGATT against ARL4D: -0.523.
On to CAUUCAUCUCAAUAAUUGATT against IL5RA, for which the median seed-adjusted z-score is -0.357.
Next, GCCCUGAACAAGUUGCUCATT against TRPV6: -0.511.
Next, CAUAGACUCUUACACCACATT against SC4MOL: -0.0194; GACAAUGGGUUAUUCAGGATT against FNTA: 1.04 (active).
On to GCAACAGCAUUGUCCGUGUTT against LRRN2, for which the median seed-adjusted z-score is 0.324.
For the sequence GCAAGGCGGUGUUUAUGGATT against DLX1, the median seed-adjusted z-score was 0.0356.
Next, GAAAGUUCAAGUACAGUGATT against CYP2E1: 0.81; GGCACUUAAGGUUCGCUAUTT against PPP4C: 1.15 (active); GAAGGAUGGGUGGACGUAATT against NALCN: -0.266.
In the case of CAAAGAACCUAUCCGCUUATT against GGA2, the median seed-adjusted z-score is -0.142.
For GCAAUCUUGUUGUACACCATT against ZNF432, the median seed-adjusted z-score was -0.124.
GCCGUAUAAGUGUCAAGCATT against ZNF57: the median seed-adjusted z-score was 0.
As to GGCACGUUUUACGACAGAATT against CHEK2, the median seed-adjusted z-score is 0.585.
With CCCUUACUACAACUACAAATT against ZBTB38, the median seed-adjusted z-score was 0.448.
Next, GUAAUACGAGGAAAUAGUATT against SNRPG: -3.09 (active); GGCUUAUACAAUGUCAACATT against HOXA7: -0.129.
The same measure for CCAGGAGCGAUAACAGUAATT against DAZAP1: 0; for CCAACGAACAUGUACAACATT against CACNA2D3: 0.198; for GAUGUAUUGUUACUACCAATT against SCNN1G: -0.616.
AGAGCAAAACAGUCCGAUATT against PCDH8: the median seed-adjusted z-score was -1.03 (active).
For the sequence GAUGCUACUUUAGAAUUAATT against GNPDA2, the median seed-adjusted z-score was -0.422.
Consider CCAUUGUCACGGGCUUGUATT against ENPP3, for which the median seed-adjusted z-score is 0.66.
On to GCAUUUCGCUGUACAAGUUTT against IPO4, for which the median seed-adjusted z-score is -0.0188.
With GGAGUGUGAUGAUUCGUGATT against DGKK, the median seed-adjusted z-score was 0.
With CCAGUCGCGUAAGACAACATT against PYDC1, the median seed-adjusted z-score was -1.44 (active).
Turning to GAUGAGUAUGCAAAAUUUATT against ATR, the median seed-adjusted z-score is -0.217.
On to GCAAAACCCUGGAAGGAUATT against KCTD11, for which the median seed-adjusted z-score was 0.374.
The same measure for CCCUGGCAGCUAGUAGGUUTT against BATF3: 0.698; for CGAUGUAUGACGAGGAAAATT against BTNL3: 0; for CGUCUAAUGCUGCUCCACATT against AGPAT1: -1.38 (active).
For UGAAUUACCUGGACCGUUUTT against CCND2, the median seed-adjusted z-score was -0.819.
CUACCGGAUUGAGAUGGAATT against MEGF6: the median seed-adjusted z-score is 0.
As for CUCUUUGACCGGUUGCUCATT against EGLN2, the median seed-adjusted z-score was -0.349.
In the case of CUACAUCAAGAAGACAUAUTT against ABHD2, the median seed-adjusted z-score is -1.21 (active).
Next, GAACCUACAUCAUCAGUAUTT against GJA1: 0.348; AGAGGUCCUUCAAAACAGATT against ENTPD6: 0.438.
UGGGAAUGGUAGAAACAAATT against PPIL1: the median seed-adjusted z-score is 0.166.
